Records with an inconclusive call do not appear. Active and inactive are the calls of the source. How the source made its calls: active means hit-call score of the fitted dose curve at least 0.9, where 1 is the maximum; inconclusive means response in the unintended direction; inactive means score below 0.9.

Usually AC50 stands for the concentration at which the activity in the assay is half-maximal.

rabbit Imidazoline 2 Central (I2C), CKB (gene 100009085), sequence (P00567 whole entry, looked up): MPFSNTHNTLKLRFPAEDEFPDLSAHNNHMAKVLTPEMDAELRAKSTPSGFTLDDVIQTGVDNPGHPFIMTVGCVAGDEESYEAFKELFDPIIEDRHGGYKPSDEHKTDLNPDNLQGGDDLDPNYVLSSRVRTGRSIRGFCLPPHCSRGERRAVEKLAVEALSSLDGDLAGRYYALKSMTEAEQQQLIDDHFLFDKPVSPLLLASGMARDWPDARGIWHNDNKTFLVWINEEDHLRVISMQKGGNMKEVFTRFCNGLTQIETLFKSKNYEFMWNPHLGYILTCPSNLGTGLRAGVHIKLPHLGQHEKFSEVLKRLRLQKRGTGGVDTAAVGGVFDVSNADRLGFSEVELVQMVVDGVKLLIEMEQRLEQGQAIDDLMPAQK
sheep Cyclooxygenase-2 (Cox2), PTGS2 (gene 443460), sequence (P79208 whole entry, looked up): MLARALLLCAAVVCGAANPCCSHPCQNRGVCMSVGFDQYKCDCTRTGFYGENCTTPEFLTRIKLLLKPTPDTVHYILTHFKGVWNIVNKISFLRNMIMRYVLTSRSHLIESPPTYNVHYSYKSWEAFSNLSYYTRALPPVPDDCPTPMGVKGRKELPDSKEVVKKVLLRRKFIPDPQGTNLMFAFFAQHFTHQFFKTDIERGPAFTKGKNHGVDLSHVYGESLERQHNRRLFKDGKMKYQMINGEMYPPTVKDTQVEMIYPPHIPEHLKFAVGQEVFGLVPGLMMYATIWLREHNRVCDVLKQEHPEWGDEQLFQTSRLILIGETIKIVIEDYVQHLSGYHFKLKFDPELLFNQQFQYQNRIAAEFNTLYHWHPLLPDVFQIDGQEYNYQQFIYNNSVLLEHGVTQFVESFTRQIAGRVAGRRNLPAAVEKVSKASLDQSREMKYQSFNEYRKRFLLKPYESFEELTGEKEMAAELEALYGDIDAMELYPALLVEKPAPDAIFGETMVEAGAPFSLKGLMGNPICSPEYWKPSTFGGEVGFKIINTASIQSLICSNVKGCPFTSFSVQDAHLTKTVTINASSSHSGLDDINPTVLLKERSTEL

One assay addresses rabbit Imidazoline 2 Central (I2C), CKB (gene 100009085) (UniProt P00567). Briefly: NVS_ENZ_rabI2C: NovaScreen (NVS) Enzymatic Assay for rabbit Imidazoline 2 Central (I2C) (AID 2283228). The method, boiled down:
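Rabbit brain membranes, cell-free; readout by filter-based scintillation counting 1.5 hours after dosing, loss of signal vs DMSO. Initial duplicate test at 25 uM, then concentration-response with 50 uM top concentration.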
Regarding `CCN(C(=O)c1cc(C)cc(OC[C@H](C)Nc2ccncc2)c1)C(C)C`, the outcome was inactive.

In the case of `CCOC(=O)c1ccc(C2CCC(NC[C@H](O)COc3ccc(O)c(NS(C)(=O)=O)c3)CC2)cc1` (stereo partly drawn), the AC50 was 23.4 µM (active).

For the compound `Fc1ccccc1[C@@H](F)COC1CCC(Nc2ncnc3[nH]ncc23)CC1` (stereo partly drawn), the call was inactive.

As to `CC[C@H]1CC[C@H](NCc2cc3c(cc2OC)[C@H]2C[C@H]2C(=O)N3C)[C@H](c2ccccc2)N1`, the AC50 was 10.4 µM (active).

The target of the next assay is human Vascular Endothelial Growth Factor Receptor 2 (VEGFR2), KDR (gene 3791) (UniProt P35968). Briefly: NVS_ENZ_hVEGFR2: NovaScreen (NVS) Enzymatic Assay for human Vascular Endothelial Growth Factor Receptor 2 (VEGFR2) (AID 2283230). The method, boiled down: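 Cell-free recombinant VEGFR2 kinase, fluorescent substrate with electrophoretic mobility-shift separation; read 1 h after dosing. Screened at 25 uM in duplicate, hits to concentration-response up to 50 uM; loss-of-signal versus DMSO.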
human Vascular Endothelial Growth Factor Receptor 2 (VEGFR2), KDR (gene 3791), sequence (P35968 whole entry, looked up): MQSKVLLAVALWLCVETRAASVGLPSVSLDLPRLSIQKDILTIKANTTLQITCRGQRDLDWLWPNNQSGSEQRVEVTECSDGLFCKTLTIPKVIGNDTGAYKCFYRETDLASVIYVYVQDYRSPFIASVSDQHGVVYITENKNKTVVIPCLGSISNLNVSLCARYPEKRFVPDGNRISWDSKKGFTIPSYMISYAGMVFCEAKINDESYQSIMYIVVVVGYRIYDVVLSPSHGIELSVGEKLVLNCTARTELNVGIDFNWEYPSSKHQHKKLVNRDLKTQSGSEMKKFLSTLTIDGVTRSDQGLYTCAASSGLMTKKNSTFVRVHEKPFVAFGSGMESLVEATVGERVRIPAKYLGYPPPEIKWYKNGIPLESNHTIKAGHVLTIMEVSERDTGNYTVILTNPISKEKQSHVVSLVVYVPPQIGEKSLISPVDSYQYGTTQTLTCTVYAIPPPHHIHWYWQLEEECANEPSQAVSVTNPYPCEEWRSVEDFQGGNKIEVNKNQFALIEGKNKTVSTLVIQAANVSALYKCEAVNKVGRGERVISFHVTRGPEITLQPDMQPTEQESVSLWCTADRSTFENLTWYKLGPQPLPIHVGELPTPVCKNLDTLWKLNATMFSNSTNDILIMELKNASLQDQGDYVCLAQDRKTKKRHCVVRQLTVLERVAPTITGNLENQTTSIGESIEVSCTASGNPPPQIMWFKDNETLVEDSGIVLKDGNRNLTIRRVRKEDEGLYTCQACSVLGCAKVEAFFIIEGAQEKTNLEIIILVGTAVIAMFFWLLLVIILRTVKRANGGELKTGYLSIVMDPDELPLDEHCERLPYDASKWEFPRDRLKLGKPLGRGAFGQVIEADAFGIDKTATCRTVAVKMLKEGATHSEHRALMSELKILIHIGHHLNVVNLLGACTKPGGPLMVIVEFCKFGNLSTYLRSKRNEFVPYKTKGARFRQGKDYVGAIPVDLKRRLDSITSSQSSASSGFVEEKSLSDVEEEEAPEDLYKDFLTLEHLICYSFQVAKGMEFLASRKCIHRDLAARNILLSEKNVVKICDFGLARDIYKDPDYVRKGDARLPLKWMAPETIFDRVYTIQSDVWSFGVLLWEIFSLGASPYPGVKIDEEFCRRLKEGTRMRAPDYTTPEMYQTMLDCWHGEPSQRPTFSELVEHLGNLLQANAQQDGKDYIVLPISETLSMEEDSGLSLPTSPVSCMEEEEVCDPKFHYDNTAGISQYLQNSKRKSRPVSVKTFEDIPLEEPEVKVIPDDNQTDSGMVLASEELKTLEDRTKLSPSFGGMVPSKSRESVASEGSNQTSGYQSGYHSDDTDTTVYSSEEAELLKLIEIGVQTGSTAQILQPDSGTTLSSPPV
`CCC(C)(C)C(=O)O[C@H]1C[C@@H](C)C=C2C=C[C@H](C)[C@H](CC[C@@H]3C[C@@H](O)CC(=O)O3)[C@H]21`: the outcome was inactive.

`CC(C)=CCC/C(C)=C\CO`: the compound was classed as inactive.

Consider `CCOC(=O)COc1ccc2c(c1)CC(NCC(O)c1cccc(Cl)c1)CC2` (stereo not drawn), for which the call was inactive.

On to `On1ccccc1=S`, for which the outcome was inactive.

With `Fc1ccccc1[C@@H](F)COC1CCC(Nc2ncnc3[nH]ncc23)CC1` (stereo partly drawn), the AC50 was 0.213 µM (active).

Turning to `CCCCCCCCCCCCCCCO`, the compound was called inactive.

`CCOc1cccc(-n2cc(C(=O)N3CCN(c4cc(C(=O)O)c5ccccc5c4)CC3)nc2-c2ccc(C)cc2)c1`: the compound was classed as inactive.

As to `COc1ccc2sc(C(=O)Nc3nnn[nH]3)c(OC(C)C)c2c1`, the outcome was inactive.

As for `C=CC(=C)CCC=C(C)C`, the result was inactive.

Turning to `CCOCCOCCOCCO`, the outcome was inactive.

Another assay has as its target sheep Cyclooxygenase-2 (Cox2), PTGS2 (gene 443460) (UniProt P79208). In words: NVS_ENZ_oCOX2: NovaScreen (NVS) Enzymatic Assay for sheep Cyclooxygenase-2 (Cox2) (AID 2283231). The method, boiled down:
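Compounds were first run at 25 uM in duplicate against tissue-extracted ovine COX-2; those passing a preset inhibition threshold went to singleton concentration-response testing with a 50 uM maximum. Read-out: absorbance at 0.66 hour.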
Regarding `O=C(OC[C@H]1O[C@@H](OC(=O)c2cc(O)c(O)c(OC(=O)c3cc(O)c(O)c(O)c3)c2)[C@H](OC(=O)c2cc(O)c(O)c(OC(=O)c3cc(O)c(O)c(O)c3)c2)[C@@H](OC(=O)c2cc(O)c(O)c(OC(=O)c3cc(O)c(O)c(O)c3)c2)[C@@H]1OC(=O)c1cc(O)c(O)c(OC(=O)c2cc(O)c(O)c(O)c2)c1)c1cc(O)c(O)c(OC(=O)c2cc(O)c(O)c(O)c2)c1`, the AC50 is 2.87 µM (active).

For the compound `CC(C)=CCC/C(C)=C\CO`, the AC50 is 4.26 µM (active).

For the compound `Cc1ccc(C)c(O)c1`, the call was inactive.

Take `CCOC(=O)c1ccc(C2CCC(NC[C@H](O)COc3ccc(O)c(NS(C)(=O)=O)c3)CC2)cc1` (stereo partly drawn): the AC50 was 8.48 µM (active).

`C[C@](N)(Cc1ccc(O)c(O)c1)C(=O)O`: the AC50 was 6.83 µM (active).

For `CCCCCCc1ccc(O)cc1O`, the AC50 was 11 µM (active).

Regarding `COc1ccc(-n2nc(C(F)F)cc2-c2ccc(S(C)=O)cc2)cc1` (stereo not drawn), the AC50 was 0.478 µM (active).

Turning to `CCOc1cccc(-n2cc(C(=O)N3CCN(c4cc(C(=O)O)c5ccccc5c4)CC3)nc2-c2ccc(C)cc2)c1`, the AC50 is 6.87 µM (active).

Consider `CC(=O)c1ccc2c(c1)[C@H](NC(=O)c1ccc(F)cc1)[C@@H](O)C(C)(C)O2`, for which the concentration at half-maximal activity (AC50) is 11.3 µM (active).

These data come from PubChem BioAssay (EPA / NIEHS).
